Screening results from PubChem BioAssay.
TDP1 cell noCPT: qHTS for Inhibitors of human tyrosyl-DNA phosphodiesterase 1 (TDP1): qHTS in cells in absence of CPT; Potency, µM (series often up to 46.2 µM), for inactives: at the highest dose activity change, negative = growth inhibition, usual class: inhibitors; 15% of 420,000 active; DT40 Tdp1-/- hTDP1 cells, no CPT, ATP luminescence, 48 h; AID 686978, 2013; further: on the % scale 0 is the no-effect control and ±100 the full control effect; nearly all actives have a fitted effect of over 55% in size
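Chicken DT40 Tdp1-/- cells complemented with human TDP1, screened without camptothecin (DMSO vehicle only), 400 cells/well. Compounds pin-transferred, cells incubated at 37 °C for at least 48 hr. Growth read as ATP-dependent luminescence (CellTiter-Glo, 30 min at RT).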
TDP1 cell CPT: DT40-hTDP1 cell growth loss with CPT. chicken DT40 Tdp1-/-;hTDP1 cells + 20 nM CPT, ATP luminescence, 48 h. Potency, µM (doses to about 46.2 µM), inactives show at the highest dose activity change, negative = growth inhibition, usual class: inhibitors. 12% of 420,000 active. AID 686979; further: on the % scale 0 is the no-effect control and ±100 the full control effect; nearly all actives have a fitted effect of over 55% in size
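Cell growth measured by CellTiter-Glo luminescence after a minimum 48 h, 37 C compound exposure with 20 nM CPT in Tdp1-knockout DT40 cells stably expressing hTDP1, seeded 400/well; qHTS titration format.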
TDP1 inh: inhibitors of human tyrosyl-DNA phosphodiesterase TDP1; Q9NUW8; recombinant TDP1, AlphaScreen DNA substrate cleavage; Potency, µM (series often up to 130 µM), for inactives: top-dose activity change, negative = inhibition, most hits filed as inhibitors; 0.28% of 350,000 active; further: on the % scale 0 is the no-effect control and ±100 the full control effect; nearly all actives have a fitted effect of over 40% in size
Target sequence (Q9NUW8 whole entry, looked up): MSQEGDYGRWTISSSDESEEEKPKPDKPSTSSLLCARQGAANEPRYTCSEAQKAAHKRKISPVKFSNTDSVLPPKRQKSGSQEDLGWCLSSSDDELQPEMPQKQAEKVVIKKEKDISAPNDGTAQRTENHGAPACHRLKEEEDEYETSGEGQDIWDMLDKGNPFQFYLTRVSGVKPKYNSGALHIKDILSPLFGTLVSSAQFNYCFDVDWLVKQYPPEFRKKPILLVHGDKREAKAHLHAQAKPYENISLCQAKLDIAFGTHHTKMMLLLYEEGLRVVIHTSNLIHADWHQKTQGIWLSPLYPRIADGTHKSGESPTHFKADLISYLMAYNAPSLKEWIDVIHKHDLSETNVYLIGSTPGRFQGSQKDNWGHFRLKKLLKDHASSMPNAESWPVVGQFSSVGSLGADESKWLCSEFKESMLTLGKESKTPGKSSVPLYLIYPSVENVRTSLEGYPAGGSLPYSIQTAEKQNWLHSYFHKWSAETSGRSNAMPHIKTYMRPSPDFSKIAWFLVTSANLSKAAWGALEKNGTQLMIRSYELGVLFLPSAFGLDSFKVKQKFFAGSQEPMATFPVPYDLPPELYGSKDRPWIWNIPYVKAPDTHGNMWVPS
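AlphaScreen read-out: signal falls as enzyme removes the 3' tyrosine-FITC from a 5'-biotinylated DNA oligo (15 nM, 5 min, RT). Enzyme was E. coli-made recombinant Tdp1 at 1 nM, exposed to compound for 15 min beforehand; beads 10 ug/ml, 10 min.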
ClpP mod: qHTS Assay for Activators of ClpP. ATP-dependent Clp protease proteolytic subunit (Bacillus subtilis (strain 168)), P80244. purified B. subtilis ClpP, FRET peptide cleavage, 20 min. Potency, µM (titrated, usually from 57.5 µM), for the others: top-dose activity change, negative = active. 1.9% of 340,000 active. AID 651965, 2013; active means well fitted falling curve with a large enough effect; inconclusive means small, poorly fitted or top-dose-only effect; inactive means no such curve, though single readings can be large or run the other way; further: the source files actives as falling curves though it sought activators and does not explain the sign; nearly all actives have a fitted effect of over 65% in size
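FRET quenching reversal measured ClpP activation: 10 microg/mL B. subtilis ClpP at pH 8 with the FRET-FV decapeptide, read at 430 nm after 320 nm excitation. The 20-min minus 0-min signal was scaled between DMSO/no-enzyme wells and ADEP (5.8 microM final).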
Active calls of the source: *; ? = inconclusive; . = no result given; [ ] = another dose, or the depositor's remark. The list is not random: actives were taken first. Their share in the collection is about 17%. Unless noted, the call rests on the fitted dose curve; in most records, active means well fitted curve in the direction sought with a large enough effect; inconclusive means small, poorly fitted or top-dose-only effect, or another doubt; inactive means no such curve, though single readings can be large; an effect the other way counts as inactive or inconclusive. Potency means the concentration at half of the fitted maximal effect.

SMILES	TDP1 cell noCPT	TDP1 cell CPT	TDP1 inh	ClpP mod
CC(C)Cc1nnc(NC(=O)CCC(=O)NCCc2ccc(Cl)cc2)s1	-1.2%	0.7%	1.6%	-0.5%
O=C1NC(=O)[C@H]2[C@@H]1[C@@H]1C=C[C@H]2C1	0.2%	8.6%	.	.
CCc1ccc(-c2nc(CN3CCCC(C(=O)NCc4ccccc4Cl)C3)c(C)o2)cc1 (stereo unspecified)	4.61µM*	6.51µM*	6.9%	-2.2%
CCOc1cc(Br)c(C2C(C(=O)OC)=C(C)NC3=C2C(=O)c2ccccc23)cc1OCC (stereo unspecified)	23.1µM*	4.61µM*	.	-3.4%
COCCCN1C(=O)N(c2ccccc2)C(=O)C1CC(=O)Nc1ccccc1 (stereo unspecified)	0.7%	9.4%	.	-0.4%
Cc1csc2c(NCCCN3CCOCC3)ncnc12	0.5%	6.4%	-1.3%	-5.3%
CCCCCNC(=O)c1ccc2c(c1)nc(C)n2-c1cccc(C)c1	?	14.6µM*	7.8%	0.6%
COC(=O)c1ccc(NC(=O)CC2C(=O)N(c3ccccc3)C(=O)N2Cc2cccs2)cc1 (stereo unspecified)	18.4µM*	16.4µM*	3.8%	0.0%
Cc1ccc(S(=O)Cc2nc(-c3ccc(C(=O)NCc4cccc(C)c4)cc3)oc2C)cc1 (stereo unspecified)	?	10.1%	-2.8%	-9.2%
CN(C)CCNC(=O)CCn1nc(-c2ccc(Cl)cc2)ccc1=O	2.5%	18.8%	.	.
COc1ccc(-c2noc(-c3cccc(OC)c3OC)n2)cc1	?	?	-1.1%	?
S=C(NN=C1CCCCCC1)Nc1ccc(Cl)cc1	29.1µM*	29.1µM*	4.7%	-0.8%
CCOC(=O)N1CCN(S(=O)(=O)c2cc(-c3nn4c(C)nnc4c4ccccc34)ccc2C)CC1	25.9µM*	?	3.1%	-17.7%
C=CCn1c(=O)c(C(=O)Nc2ncccc2C)c(O)c2ccccc21	-8.7%	-9.3%	.	-7.8%
COc1ccccc1-c1nn(-c2ccccc2)cc1C(=O)NCC(c1ccco1)N1CCCC1 (stereo unspecified)	?	?	3.1%	-4.7%
CCOc1ccc(S(=O)(=O)NCCc2cn3ccccc3n2)cc1	?	-29.8%	4.3%	22.4µM*
COc1ccc(S(=O)(=O)Nc2ccccc2)cc1	-27.1%	21.2%	.	0.5%
CC(C)(C)C(=O)CSc1nc(N)cc(=O)[nH]1	10.2%	-2.2%	5.4%	0.0%
CCN1C/C(=C/c2ccc(OC)c(O)c2)C(=O)/C(=C/c2ccc(OC)c(O)c2)C1	11.6µM*	13µM*	8.0%	-0.4%
O=S(=O)(c1ccc(Cl)cc1)c1nc(-c2ccccc2Br)oc1N1CCOCC1	23.1µM*	18.4µM*	1.0%[2.28 µM]	?
CCN(C(=O)c1cccnc1SC)C12CC3CC(CC(C3)C1)C2	20.6µM*	?	5.9%	.
CCOc1ccc(S(=O)(=O)Nc2cccc(C(=O)N3CCN(c4cccc(OC)c4)CC3)c2)cc1	18.4µM*	23.1µM*	-2.2%	.
CCN1C(=O)[C@H]2[C@@H](c3ccc(Cl)cc3)N3C(=O)CN(CC4CC4)C(=O)[C@@]3(Cc3ccccc3)[C@H]2C1=O	-2.9%	-8.0%	.	0.7%
CC(C(=O)Nc1cccnc1)N1C(=O)c2ccccc2C1=O (stereo unspecified)	-8.2%	-1.2%	4.1%	-0.3%
Fc1cccc(Cl)c1-c1nnc2ccc3ccccc3n12	10.3µM*	25.9µM*	5.3%	-10.6%
SMILES	TDP1 cell noCPT	TDP1 cell CPT	TDP1 inh	ClpP mod
Cc1ccc(C(=O)Nc2c(C)cc(-c3ccc(Cl)cc3)oc2=O)cc1	-24.6%	-24.8%	5.9%	14.1µM*
O=C(CN1Cc2ccccc2C1=O)Nc1cc(F)ccc1F	-5.3%	5.8%	3.7%	-1.5%
COc1ccc(C(=O)N2CCN(c3nc4ccccc4o3)CC2)cc1OC	20.6µM*	16.4µM*	1.2%	-0.3%
COC(=O)[C@H](Cc1c[nH]c2ccccc12)NC(=O)NCc1ccc(OC)cc1	12.8%	-15.4%	.	0.8%
COc1ccc(-c2nc3ccc(N4CCCC4)cc3c(=O)[nH]2)cc1OC	20.6µM*	13µM*	2.8%	-1.3%
O=c1[nH]c2cc(Cl)ccc2n1-c1ccccc1	-7.6%	-5.9%	-1.0%	-0.3%
O=C(Nc1nc2nccc(-c3ccccc3)n2n1)c1ccc(F)cc1	-1.9%	-5.0%	2.7%	28.2µM*
CCCCn1c(N)c(N(CC(C)C)C(=O)CCCn2c(=O)oc3ccccc32)c(=O)[nH]c1=O	-21.3%	-0.4%	0.4%	.
CCC(C)[C@H](NC(=O)c1cc2cc(Cl)ccc2n1C)C(=O)N1CCC(C(=O)O)CC1 (stereo partly specified)	-6.6%	0.5%	.	.
CCN(CC)c1ccc(NC(=O)CSc2ccsc2[N+](=O)[O-])c(C)c1	18.4µM*	?	-2.3%	-1.4%
Cc1cccn2c(=O)c(/C=C(\C#N)C(N)=O)c(Oc3ccccc3)nc12	?	?	.	4.0%
S=C(NCCc1cccc(Cl)c1)NC1CCCCC1	20.6µM*	?	-0.2%	1.8%
Cc1nn(CC(=O)NCc2ccc(OC(C)C)cc2)c(=O)c2c(C)n(-c3ccc(Cl)cc3)nc12	?	?	8.1%	0.6%
COc1ccc(-c2cc(NC=O)c3ncc(-c4cccc(C(=O)NCCN(C)C)c4)n3c2)cc1	?	?	.	-11.5%
CC(C)(C)c1nnc(N/N=C/c2ccccc2O)n(N)c1=O	1.03µM*	0.651µM*	7.9%	0.7%
Cc1ccnc(NC(=O)CCNC(=O)c2ccc(Br)cc2)c1	-0.1%	-3.6%	.	-1.9%
CCC(c1nc2ccccc2[nH]1)n1c(=O)c(-c2ccccc2)nc2ccccc21 (stereo unspecified)	?	?	.	-11.9%
